# Values joined by “and” are separate entries in the source; they are usually repeats but may differ in a detail not shown here. Equal entries are not always repeated. Structures can show the parent of a compound that is named as a salt. Hit rate of the full screen: of about 5,800 compounds, about 620 (11%) showed activity. This excerpt belongs to a sample that is enriched for actives. Unmarked numbers belong to inactive results.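 The calls were made as follows: active = score above a cut-off or among the top three wells of a plate; in these data no inactive exceeds 0.85.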
# System: primary human hepatic stellate cells (donor 1)
# Experiment: scaled lipid accumulation score (0 = DMSO-like, 1 = nortriptyline-like); higher = stronger HSC inactivation (lipid re-accumulation), active = hit call of the paper
# Conditions: 48 h
# [1] = library stock concentration: 3.33 mM
# [2] = library stock concentration: 10 mM
# [3] = library stock concentration: 1 mM
# [4] = library stock concentration: 80 uM
# [5] = library stock concentration: 400 uM
# [6] = library stock concentration: 2 mM
structure (smiles),measurement,setting,value
O=C1CC(=O)c2c(Cl)c(Cl)c(Cl)c(Cl)c21,scaled lipid accumulation score,[1],≤ -0.009
same,scaled lipid accumulation score,[2],0.011
CC(C)n1cnc2c(NCCc3ccc(O)cc3)nc(-c3csc4ccccc34)nc21 [StemRegenin 1 (SR1)] [listing 1 of 2 here],scaled lipid accumulation score,[2],0.919 (active)
CC(C)n1cnc2c(NCc3ccccc3)nc(NCCO)nc21 [N9-Isopropylolomoucine],scaled lipid accumulation score,library stock concentration: 15.3 mM,≤ -0.012
CC(C)n1cnc2c(NCCc3ccc(O)cc3)nc(-c3csc4ccccc34)nc21 [StemRegenin 1 (SR1)] [listing 2 of 2 here],scaled lipid accumulation score,[1],≤ 0
CC\C=C/C=C/C=C/C=C\CCCCCCCC(=O)O [cis-Parinaric Acid],scaled lipid accumulation score,[3],0.028
CC(C)Oc1ccc(C(=O)c2ccc(NC3=NCCN3)cc2)cc1,scaled lipid accumulation score,[3],0.073
CC(=O)Nc1nc2c(Oc3cc(-c4ccc(C(F)(F)F)cc4)ncn3)cccc2s1,scaled lipid accumulation score,[1],≤ -0.009
same,scaled lipid accumulation score,[2],0.221
CCN(CC)CC1CCN(c2ncc3ncnc(Nc4ccc(F)c(Cl)c4)c3n2)CC1.Cl.Cl [BIBU 1361 dihydrochloride],scaled lipid accumulation score,[2],1.06 (active)
CN1CCC(Nc2ncc3ncnc(Nc4ccc(F)c(Cl)c4)c3n2)CC1.Cl.Cl [BIBX 1382 dihydrochloride],scaled lipid accumulation score,[2],1.61 (active)
COc1ccc(F)c(F)c1C(=O)c1cnc(NC2CCN(S(C)(=O)=O)CC2)nc1N,scaled lipid accumulation score,[1],0.082
same,scaled lipid accumulation score,[2],0.057
COc1ccc(CC(=O)NC(/N=C(\NC#N)Nc2cccc3ncccc23)C(C)(C)C)cc1OC (stereo unspecified),scaled lipid accumulation score,[2],0.014
O=C(O[C@@H]1Cc2c(O)cc(O)cc2O[C@@H]1c1cc(O)c(O)c(O)c1)c1cc(O)c(O)c(O)c1 [Epigallocatechin gallate],scaled lipid accumulation score,[4],≤ 0
same,scaled lipid accumulation score,[5],≤ 0
same,scaled lipid accumulation score,[6],≤ 0
same,scaled lipid accumulation score,[2],≤ 0
O=C(O[C@@H]1Cc2c(O)cc(O)cc2O[C@@H]1c1cc(O)c(O)c(O)c1)c1cc(O)c(O)c(O)c1 [(-)-Epigallocatechin Gallate],scaled lipid accumulation score,[3],≤ 0
Oc1nc(-c2ccc(C(F)(F)F)cc2)nc2c1CSCC2,scaled lipid accumulation score,[3],≤ 0
same,scaled lipid accumulation score,[1],≤ 0
same,scaled lipid accumulation score,[2],≤ 0 and 0.004
c1ccc(Cn2c(-c3ccc(OCC(C4CCNCC4)n4c(-c5ccccc5)nc5ccccc54)cc3)nc3ccccc32)cc1 (stereo unspecified) [Deltarasin],scaled lipid accumulation score,[1],0.766
same,scaled lipid accumulation score,[2],0.104
O=c1[nH]c(=S)[nH]c(-c2ccccc2)c1Cc1c(O)ccc2ccccc12 [Cambinol],scaled lipid accumulation score,[2],0.124
Cc1nc(Nc2n[nH]c3c2CN(C(=O)N[C@H](CN(C)C)c2ccccc2)C3(C)C)c2sccc2n1 [listing 1 of 2 here],scaled lipid accumulation score,[2],0.887 (active)
CC(C)CC(=O)Nc1n[nH]c2c1CN(C(=O)C1CCN(C)CC1)C2(C)C,scaled lipid accumulation score,[4],≤ 0
same,scaled lipid accumulation score,[5],0.21
same,scaled lipid accumulation score,[6],0.029
same,scaled lipid accumulation score,[1],0.199
same,scaled lipid accumulation score,[2],≤ 0 and 0.015
Cc1nc(Nc2n[nH]c3c2CN(C(=O)N[C@H](CN(C)C)c2ccccc2)C3(C)C)c2sccc2n1 [listing 2 of 2 here],scaled lipid accumulation score,[4],≤ -0.016
same,scaled lipid accumulation score,[5],0.092
same,scaled lipid accumulation score,[6],0.522
same,scaled lipid accumulation score,[1],≤ -0.009
same,scaled lipid accumulation score,[2],0.594
Cc1nn(C)c(COc2ccc(N3CCN(S(=O)(=O)N(C)C)CC3)cc2)c1-c1cccc2c(CCCOc3cccc4ccccc34)c(C(=O)O)n(CCN3CCOCC3)c12,scaled lipid accumulation score,[4],≤ -0.001
same,scaled lipid accumulation score,[5],≤ -0.001
same,scaled lipid accumulation score,[6],≤ -0.001
same,scaled lipid accumulation score,[2],≤ -0.001
CCCCCCCCCCCCCCCCCCN(CCCCCCCCCCCCCCCCCC)CCCN(CCO)CCO [Avridine],scaled lipid accumulation score,[2],≤ 0
N[C@@H](Cn1ccc(=O)c(O)c1)C(=O)O [L-Mimosine from Koa hoale seeds],scaled lipid accumulation score,[2],≤ 0
O=C(c1ccc(OCCN2CCCCC2)cc1)c1c(-c2ccc(O)cc2)sc2cc(O)ccc12 [Raloxifene hydrochloride],scaled lipid accumulation score,,0.032
same,scaled lipid accumulation score,[2],0.661 and 0.376
O=C(c1ccc(OCCN2CCCCC2)cc1)c1c(-c2ccc(O)cc2)sc2cc(O)ccc12,scaled lipid accumulation score,[2],0.798
Cl.c1cc(OCCN2CCCCC2)cc(-c2n[nH]c3ccc(-c4nc[nH]n4)cc23)c1,scaled lipid accumulation score,[2],1.28 (active)
O=C(OCCN1CCCCC1)c1c[nH]c2ccccc12,scaled lipid accumulation score,[2],0.289
c1cc(OCCN2CCCCC2)cc(-c2n[nH]c3ccc(-c4ncn[nH]4)cc23)c1,scaled lipid accumulation score,[2],1.72 (active)
O=C(c1ccc(OCCN2CCCCC2)cc1)c1c(-c2ccc(O)cc2)sc2cc(O)ccc12 [Raloxifene HCl],scaled lipid accumulation score,[1],≤ 0
same,scaled lipid accumulation score,[2],0.575
c1ccc(-c2nn3c(c2-c2ccnc4cc(OCCN5CCOCC5)ccc24)CCC3)nc1,scaled lipid accumulation score,[4],≤ -0.001
same,scaled lipid accumulation score,[5],≤ -0.001
same,scaled lipid accumulation score,[6],≤ -0.001
same,scaled lipid accumulation score,[2],≤ -0.001
c1cc(OCCN2CCCCC2)cc(-c2n[nH]c3ccc(-c4nnc[nH]4)cc23)c1,scaled lipid accumulation score,[4],≤ -0.016
same,scaled lipid accumulation score,[5],≤ -0.016 and ≤ -0.005
same,scaled lipid accumulation score,[6],≤ -0.016 and 0.022
CCCCC[C@H](O)/C=C/C1=C(C/C=C\CCCC(=O)O)C(=O)CC1 [Prostaglandin B2],scaled lipid accumulation score,[3],≤ 0 and ≤ -0.021
CC(=N)NCCCC[C@H](N)C(=O)O [L-NIL hydrochloride],scaled lipid accumulation score,[2],0.025
CCCCCCCCCCCC(=O)c1nc2ncccc2o1,scaled lipid accumulation score,[3],≤ 0
CCCCC/C=C\C/C=C\CCCCCCCC(=O)NCC(=O)O [N-linoleoylglycine],scaled lipid accumulation score,[3],≤ -0.021
CCCCC(CC)COc1ccc(-c2nc(-c3ccc(OC)cc3)nc(-c3ccc(OCC(CC)CCCC)cc3O)n2)c(O)c1 (stereo unspecified),scaled lipid accumulation score,[2],≤ 0
"CCCCCC=CCC=CCCCCCCCCCC(=O)O [11(Z),14(Z)-Eicosadienoic Acid]",scaled lipid accumulation score,[3],≤ 0
Cc1cccc(Nc2nc(-c3ccncc3)cs2)c1 [listing 1 of 2 here],scaled lipid accumulation score,[3],≤ 0
Oc1ccc(Nc2nc(-c3ccc(Cl)cc3)cs2)cc1 [Sphingosine Kinase Inhibitor 2],scaled lipid accumulation score,[3],0.058
Oc1ccc(Nc2nc(-c3ccc(Cl)cc3)cs2)cc1,scaled lipid accumulation score,[4],≤ -0.001
same,scaled lipid accumulation score,[5],≤ -0.001
same,scaled lipid accumulation score,[6],≤ -0.001
same,scaled lipid accumulation score,[1],≤ -0.009
same,scaled lipid accumulation score,[2],0.141 and 0.011
Cc1cccc(Nc2nc(-c3ccncc3)cs2)c1 [listing 2 of 2 here],scaled lipid accumulation score,[1],0.881 (active)
same,scaled lipid accumulation score,[2],1.24 (active)
C[C@H]1Oc2cc(cnc2N)-c2c(nn(C)c2C#N)CN(C)C(=O)c2ccc(F)cc21,scaled lipid accumulation score,[4],≤ 0
same,scaled lipid accumulation score,[5],≤ 0
same,scaled lipid accumulation score,[6],0.031
same,scaled lipid accumulation score,[2],≤ 0
C[C@H]1COc2c(C3(N)CC3)c(F)cc3c(=O)c(C(=O)O)cn1c23 [Pazufloxacin],scaled lipid accumulation score,library stock concentration: 6.3 mM,≤ 0
C[C@H]1COc2c(C3(N)CC3)c(F)cc3c(=O)c(C(=O)O)cn1c23,scaled lipid accumulation score,[2],0.025 and ≤ 0
Clc1ccccc1C(c1ccccc1)(c1ccccc1)n1ccnc1 [Clotrimazole],scaled lipid accumulation score,,≤ 0
same,scaled lipid accumulation score,[1],≤ 0
same,scaled lipid accumulation score,library stock concentration: 5.8 mM,≤ -0.001
same,scaled lipid accumulation score,[2],≤ 0
N=C(N)NC(=O)c1nc(Cl)c(N)nc1N,scaled lipid accumulation score,library stock concentration: 18.8 mM,≤ -0.021
N=C(N)NC(=O)c1nc(Cl)c(N)nc1N [Amiloride],scaled lipid accumulation score,library stock concentration: 8.7 mM,≤ -0.006
CC(=O)Nc1ccccc1 [Acetanilide],scaled lipid accumulation score,[1],≤ 0
same,scaled lipid accumulation score,[2],≤ 0 and 0.04
N=C(N)NC(=O)c1nc(Cl)c(N)nc1N [Amiloride HCl],scaled lipid accumulation score,[1],≤ 0
same,scaled lipid accumulation score,[2],≤ 0
N=C(N)NC(=N)Nc1ccccc1 [1-Phenylbiguanide hydrochloride],scaled lipid accumulation score,[2],≤ 0
N=C(N)NC(=O)c1nc(Cl)c(N)nc1N [Amiloride hydrochloride],scaled lipid accumulation score,library stock concentration: 7.5 mM,≤ -0.001
same,scaled lipid accumulation score,[2],≤ 0
N=C(N)NC(=O)c1nc(Cl)c(N)nc1N [Amiloride hydrochloride dihydrate],scaled lipid accumulation score,,≤ 0
N=C(NC(=O)c1nc(Cl)c(N)nc1N)Nc1ccccc1 [Phenamil],scaled lipid accumulation score,library stock concentration: 16.4 mM,1.07 (active)
CS(=O)(=O)O.N=C(NC(=O)c1nc(Cl)c(N)nc1N)Nc1ccccc1 [Phenamil methanesulfonate],scaled lipid accumulation score,[2],1.15 (active)
CCCCCCCCCCCCCCCC(=O)NCCc1ccc(O)c(O)c1 [N-Palmitoyl Dopamine],scaled lipid accumulation score,[3],≤ 0
CC[C@]1(O)C[C@@H]2CN(CCc3c([nH]c4ccccc34)[C@@](C(=O)OC)(c3cc4c(cc3OC)N(C)[C@H]3[C@@](O)(C(=O)OC)[C@H](OC(C)=O)[C@]5(CC)C=CCN6CC[C@]43[C@@H]65)C2)C1 [Vinblastine],scaled lipid accumulation score,[1],0.782
CC[C@]1(O)C[C@@H]2CN(CCc3c([nH]c4ccccc34)[C@@](C(=O)OC)(c3cc4c(cc3OC)N(C)[C@@H]3C45CCN4CC=C[C@](CC)([C@H]45)[C@H](OC(C)=O)[C@]3(O)C(=O)OC)C2)C1 (stereo partly specified) [Vinblastine],scaled lipid accumulation score,[2],0.956 (active)
CCCCC[C@@H](O)/C=C/[C@H]1[C@H](C/C=C\CCCC(=O)O)C(=O)C[C@@H]1O [ent-Prostaglandin E2],scaled lipid accumulation score,[3],≤ 0
CC(C)=CC[C@@H](O)C1=CC(=O)c2c(O)ccc(O)c2C1=O [Shikonin],scaled lipid accumulation score,library stock concentration: 6.9 mM,0.554
same,scaled lipid accumulation score,library stock concentration: 17.3 mM,≤ -0.012
CCCCC[C@H](O)/C=C/[C@H]1[C@H](O)CC(=O)[C@@H]1C/C=C\CCCC(=O)NCCO [Prostaglandin E2 Ethanolamide],scaled lipid accumulation score,[3],≤ 0

# Reference: the supplement of paper PMC9135407
